In PubChem BioAssay AID540296 (Southern Research Specialized Biocontainment Screening …, 2011) one finds outcome data, which are given here for 2 compounds.

Measured potencies and affinities stand elsewhere. The source made the active and inactive calls. No rule for the calls is given here.

This assay in a line: MDCK cell cytotoxicity, dose response, cytotoxicity control (AID 540296). Conditions: MDCK cells cytotoxicity; series mostly up to 40 µM.

Regarding `Cc1ccc(N2C(=O)C(CC(=O)Nc3cccc(F)c3)N(C3CC3)C2=O)cc1` (configuration not stated), the call was inactive. For `CN(C)c1cccc2c(C=C(C#N)C#N)ccc(N(C)C)c12` the value was “inactive”.
